# Screening data from PubChem BioAssay.
# FBPA Giardia inh: qHTS Assay for Inhibitors of Fructose-1,6-bisphosphate Aldolase from Giardia Lamblia | A8B2U2 | purified Giardia FBPA | Potency, µM (doses to about 59.6 µM), for inactives: at the highest dose activity, negative = inhibition, actives largely listed as inhibitors | 0.71% of 290,000 active | AID 2451, 2010; also: potency is read from the fitted curve at half-maximal effect; % is scaled to controls: 0 for no effect and ±100 for the full control effect; nearly all actives have a fitted effect of over 55% in size
# Target sequence (A8B2U2 whole entry, looked up): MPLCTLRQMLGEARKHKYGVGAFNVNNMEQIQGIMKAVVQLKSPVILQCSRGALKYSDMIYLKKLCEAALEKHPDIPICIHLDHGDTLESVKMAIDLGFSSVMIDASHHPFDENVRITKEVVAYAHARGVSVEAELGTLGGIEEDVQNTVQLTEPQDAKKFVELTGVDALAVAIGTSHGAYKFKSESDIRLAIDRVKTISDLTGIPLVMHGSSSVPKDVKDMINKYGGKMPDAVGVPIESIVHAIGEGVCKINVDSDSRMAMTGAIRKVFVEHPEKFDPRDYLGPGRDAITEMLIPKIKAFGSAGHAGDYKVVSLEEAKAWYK
#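 Giardia FBPA (40 nM reagent) was preincubated 10 min at RT with compound (up to 57.5 uM final), then substrate plus GAPDH/TPI/NAD/arsenate coupling system with diaphorase/resazurin was added; resorufin fluorescence (525/598 nm) was read after 20 min.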
# LmPK inh: qHTS Assay for Inhibitors of Leishmania Mexicana Pyruvate Kinase (LmPK) | Potency, µM (highest dose often 57.5 µM), inactives show at the highest dose activity change, negative = inhibition, most hits filed as inhibitors | AID 1721, 2009 | Q27686 | 0.37% of 290,000 active | purified LmPK, Kinase-Glo ATP luminescence, 1 h; also: potency is read from the fitted curve at half-maximal effect; % is scaled to controls: 0 for no effect and ±100 for the full control effect
#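 0.1 nM LmPK, 0.5 mM PEP, 0.1 mM ADP; 50 mM imidazole pH 7.2, 7 mM MgCl2, 50 mM KCl; 1 h RT. Kinase-Glo luminescence readout, normalized to no-enzyme (full inhibition) and uninhibited wells.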
# Shiga inhibitor: A qHTS for Small Molecule Inhibitors of Shiga Toxin; Vero cells, Shiga toxin protein synthesis inhibition reporter; inhibition, % at 38.7 µM; 9.2% of 290,000 active; in the data active = inhibition mostly above about 28%, no sharp cut-off; inactive = mostly below about 43%; also: 0% is about no effect
# Sm TGR inh: qHTS Assay for the Inhibitors of Schistosoma Mansoni Peroxiredoxins; purified TGR, DTNB reduction, TNB absorbance 405 nm; Potency, µM (series often up to 114 µM), for the others: at the highest dose activity change, negative = inhibition, most hits filed as inhibitors; 3% of 360,000 active; AID 485364, 2010; also: potency is read from the fitted curve at half-maximal effect; % is scaled to controls: 0 for no effect and ±100 for the full control effect; nearly all actives have a fitted effect of over 60% in size
#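 TGR 20 nM + NADPH 100 uM (dispensed conc.), cpd preinc 15 min RT; start with NADPH (500 uM addition) then DTNB (15 mM addition). Kinetic TNB absorbance, 405 nm filter. Four-parameter Hill fit across titration.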
# CHX counter: Cycloheximide Counterscreen for Small Molecule Inhibitors of Shiga Toxin; cell reporter, cycloheximide protein synthesis inhibition counterscreen; max response, %; 12% of 300,000 active; in the data active = max response mostly above about 13%, no sharp cut-off; inactive = mostly below about 14%; also: read at 38.3 µM for the half of the compounds with a filed dose; 0% is about no effect
# TbPYK inhibitor: qHTS of Trypanosoma Brucei Inhibitors | pyruvate kinase (Trypanosoma brucei), Q57TT1 | TbPYK enzyme, Kinase-Glo Plus ATP luminescence, 45 min | Potency, µM (doses to about 76.8 µM), for inactives: at the top dose activity, negative = inhibition, actives largely listed as inhibitors | 0.12% of 410,000 active | AID 624173, 2012; also: potency is read from the fitted curve at half-maximal effect; % is scaled to controls: 0 for no effect and ±100 for the full control effect; nearly all actives have a fitted effect of over 50% in size
#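 In this concentration-response screen, enzyme-free wells defined baseline while DMSO plates tracked drift. Each reaction combined TbPYK, substrate, compound and 130 uM ADP for 45 min at room temperature. Kinase-Glo Plus luminescence gave the signal.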
# Numbers without * were called inactive; ? = inconclusive; / = no result given; + = active, no number; [ ] = remark or other dose. Shown is part of a subset that was picked to be rich in hits. Unless noted, calls follow the shape of the dose curve; as a rule, active = well fitted curve in the direction sought with a large enough effect; inconclusive = small, poorly fitted or top-dose-only effect, or another doubt; inactive = no such curve, though single readings can be large; an effect the other way counts as inactive or inconclusive.
SMILES,FBPA Giardia inh,LmPK inh,Shiga inhibitor,Sm TGR inh,CHX counter,TbPYK inhibitor
Cc1ccc(C(=O)NCCc2csc(-c3cccc(F)c3)n2)cc1C,/,/,/,5%,/,-3%
CCS(=O)CCSc1nc2ccccc2s1 (stereo not given),4%,1%,121*,-16%,32*,2%
CCc1ccc(NC(=O)C2C3/C=C\CCCCC32)cc1 (stereo not given),7%,-2%,+,-1%,37*,0%
CCS(=O)(=O)c1ccc(O)c(NC(=O)NC2CCCCC2)c1,5%,-1%,13,-9%,12*,3%
Cc1cc(=O)oc2cc(NC(=O)c3ccnn3C)ccc12,/,-8%,26,-3%,17*,-4%
C=C1OC(CO)(n2cnc3c(N)ncnc32)C(O)C1O (stereo not given),3%,/,-3,/,-2,/
O=C(Cn1cc(C(=O)c2ccco2)c2ccccc21)Nc1ccccc1Cl,/,/,/,-1%,/,0%
O=C(CCl)NNC(=O)c1c(O)c2ccccc2[nH]c1=O,-28%,0%,14,14µM*,10,5%
CC(C)Cc1cc(C(C)(C)C)ccc1OC(=S)N(C)C,1%,-1%,-9,-15%,-4,-6%
CCC(CO)Nc1ncnc2c1cnn2-c1ccc(Cl)cc1 (stereo not given),-5%,0%,47,-9%,40*,0%
O=C(O)c1cccc(Cn2c(Cl)c(/C=N/NC(=O)c3cc4ccccc4cc3O)sc2=O)c1,6%,4%,4,32µM*,5,0%
CCOC(=O)c1ccccc1NC(=O)c1cc2ccc3cccnc3c2[nH]1,/,/,/,10%,/,-10%
Cc1ccccc1NC(=O)c1ccccc1NC(=O)c1ccco1,0%,-2%,-7,7%,1,1%
O=C(c1ccc(COc2ccccc2Cl)o1)N1CCCC1,1%,-6%,24,?,16*,0%
Cc1cccc(OCC(=O)Nc2cc(C)on2)c1,1%,-2%,+,-1%,16*,-13%
O=C(Nc1ccon1)c1ccccc1Cl,2%,-3%,30,-3%,19,0%
COc1ccc(/C=C/C(=O)C2C(=O)C=C(C)OC2=O)cc1O (stereo not given),?,16µM*,13,-28%,17*,-8%
c1ccc2[nH]c(CCCc3nc4ccccc4[nH]3)nc2c1,-22%,-2%,-5,-12%,-2,-7%
CCOC(=O)CCn1nc(-c2ccc(C)cc2)c2ccccc2c1=O,7%,-2%,9,8%,-4,-2%
O=C(Nc1ccccc1OC(=O)c1ccccc1)c1ccccc1,/,/,/,/,/,5%
CCc1nc2ccc(C(=O)NCCC(C)C)cn2c1N(C)Cc1ccc(OC)cc1,/,/,/,/,/,-3%
S=C(NCCNCc1ccccc1)NC1CCCCC1,-8%,4%,-5,3%,-3,/
O=C(c1ccco1)N1CCN(C(c2ccc(Cl)cc2)c2nnnn2Cc2ccccc2)CC1 (stereo not given),0%,4%,15,?,13*,4%
COc1ccc(-c2cc(C(F)(F)F)n3nc(C(=O)NCCN4CCOCC4)cc3n2)cc1,-1%,6%,-8,-3%,-1,1%
O=C(Nc1ccc(-c2cn3ccsc3n2)cc1)C1CCCC1,-8%,?,33,18%,32*,-9%
SMILES,FBPA Giardia inh,LmPK inh,Shiga inhibitor,Sm TGR inh,CHX counter,TbPYK inhibitor
CCN(CC)c1nc2cc(OC)ccc2cc1C#N,-22%,-1%,-10,35µM*,-2,1%
COc1ccccc1CNC(=O)c1ccc(N2CCCC2)c(NC(=O)NCCC(C)C)c1,/,/,/,?,/,-10%
Cn1cnnc1SCC(=O)Nc1ccccc1F,3%,3%,-6,4%,-2,1%
COc1ccc([N+](=O)[O-])c(S(=O)(=O)c2ccc(Cl)cc2)n1,-4%,0%,9,?,10,6%
C/C(=N\N1CCCCC1)c1c(O)[nH]c(=O)[nH]c1=O,1%,-4%,10,4%,18*,-1%
CC(=O)Nc1ccc(NC(=O)c2cc(-c3ccc(C)cc3O)n[nH]2)cc1,1%,9%,27,3%,3,10%
O=C(Nc1ccc(-c2cn3ccsc3n2)cc1)C1CC1,0%,-26%,43*,12%,61*,-5%
COc1ccc(CN2CCNC(=O)C2CC(=O)NCc2cc(C)n(C)n2)c(F)c1 (stereo not given),-17%,-8%,-9,20µM*,-5,-3%
O=C(/C=C/c1cccc(Cl)c1)NCCc1ccccc1,-1%,5%,107*,0%,65*,-4%
CN(C/C=C\c1ccccc1)Cc1cccc2ccccc12,-3%[21.7 µM],/,/,/,/,2%
CCCC(=O)Nc1nn(C)c2nc3c(C)cccc3cc12,-4%,-5%,12,-30%,1,-1%
CC(C)(C)c1ccc(OCCON2C(=O)CCC2=O)c(Cl)c1,3%,10%,63*,-11%,39*,-5%
CCOc1ccc(S(=O)(=O)Nc2cc(SCC(=O)O)c(O)c3ccccc23)cc1,6.3µM*,20µM*,6,7.1µM*,15,?
NNC(=O)COc1ccccc1[N+](=O)[O-],1%,-5%,18,0%,25*,-1%
CCN1CCOC(=O)C1CC(=O)Nc1cc(Cl)ccc1C (stereo not given),/,/,/,7.9µM*,/,-14%
COc1cccc(N(CC(=O)NCCSc2ccccn2)S(=O)(=O)c2ccccc2)c1,-6%,2%,-3,-2%,-3,3%
COc1cc2nc(N3CCN(C(=O)[C@H]4COc5ccccc5O4)CC3)nc(N)c2cc1OC,-8%,-4%,14,3%,1,-24%
O=C(C(Cc1ccccc1)N1C(=O)C2C3C=CC(C3)C2C1=O)N1CCCCCC1 (stereo not given),-2%,7%,-9,79µM*,-4,1%
O=C(COc1ccc2ccccc2c1)NNC(=O)c1ccccc1,7%,7%,-5,8%,-4,4%
Cn1ccs/c1=N\C(=O)Nc1cccc(Cl)c1,-7%,-29%,71*,-4%,42*,2%
O=c1oc2cc(O)ccc2c2oc3cc(O)ccc3c12,1%,-5%,31*,-4%,13*,-10%
C[C@@H](CN(C)C[C@H]1C(=O)O[C@@H]2C[C@@]3(C)CCC[C@]4(CO4)C3CC21)[C@H](O)c1ccccc1 (stereo not given in full),3%,/,/,/,/,/
NS(=O)(=O)c1ccc(CCNC(=O)c2ccc3nc(Cc4ccccc4)oc3c2)cc1,/,/,/,0%,/,-3%
Cc1cc(C)cc(NC(=O)COC(=O)CCc2ccc(S(=O)(=O)N3CCOCC3)cc2)c1,0%,5%,-7,12%,-1,-16%
CC(C)(C)c1ccc(NC(=S)NCCc2ccccn2)cc1,-2%,5%,29,-11%,17*,-24%
COCCNC(=O)c1cccc(OC2CCN(Cc3ccccc3C)CC2)c1,10%,4%,-6,17%,2,2%
COC(=O)c1cc(=O)nc(NN=Cc2ccc(C)cc2)s1,/,/,/,/,/,-21%
